The values below come from PubChem BioAssay (EPA / NIEHS).

Read-out in experiment [1]: alkyl and aryl transferase (GSTA2), GSTA2 (gene 2939)
Put plainly: CLD_GSTA2_6hr: CellzDirect (CLD) Gene Expression Assay for alkyl and aryl transferase (GSTA2) at 6 hours (AID 2283666). The procedure, abridged:
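GSTA2 transcript induction at 6 h, quantified by nuclease protection (qNPA) with chemiluminescent detection, in human liver primary hepatocytes exposed to several compound concentrations with 0.2% DMSO as baseline; phase-contrast morphology annotated apparent cytotoxicity.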

Read-out in experiment [2]: glucuronosyltransferase (UGT1A1), UGT1A1 (gene 54658)
Put plainly: CLD_UGT1A1_6hr: CellzDirect (CLD) Gene Expression Assay for glucuronosyltransferase (UGT1A1) at 6 hours (AID 2283672). The method, boiled down: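 UGT1A1 mRNA induction, read by quantitative nuclease protection assay, 6 h after dosing primary human hepatocytes (two donors, 0.2% DMSO vehicle). Gain of signal fitted relative to vehicle.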

Read-out in experiment [3]: xenobiotic metabolism (CYP1A1), CYP1A1 (gene 1543)
Put plainly: CLD_CYP1A1_24hr: CellzDirect (CLD) Gene Expression Assay for xenobiotic metabolism (CYP1A1) at 24 hours (AID 2283673).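 Note: CYP1A1 mRNA level by quantitative nuclease protection with chemiluminescence.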 The method, boiled down:
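Transcript levels were read at 24 h by qNPA chemiluminescence in human liver primary cells. Cells got daily fresh dosing at multiple concentrations (vehicle 0.2% DMSO). Induction fitted upward against DMSO; phase-contrast cytotoxicity annotated.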

A short description of experiment [4]: CLD_ACTIN_6hr: CellzDirect (CLD) Gene Expression Assay for Baseline Control (Actin) at 6 hours (AID 2283676).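 Note: active means increased actin mRNA relative to DMSO vehicle.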 The method, boiled down:
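Baseline actin transcript level measured by qNPA (S1 nuclease protection, chemiluminescence) in human hepatocyte cultures 6 h after chemical exposure; 0.2% DMSO vehicle as reference, cytotoxicity noted from morphology.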

A short description of experiment [5]: CCTE_Padilla_ZF_144hpf_TERATOSCORE: (Legacy) CCTE's 144 Hour Post-fertilization zebrafish Assay Teratoscore, Padilla Lab (AID 2283679; active = hit-call score of the fitted dose curve at least 0.9, where 1 is the maximum; inactive = score below 0.9;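 for AC50: zebrafish embryos with chorions exposed by immersion from 6-8 hpf to 5 dpf with daily renewal; teratogenicity score from eye scoring of death hatching and malformations at 144 hpf; higher score means more developmental defects relative to DMSO baseline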). The method, boiled down:
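Larvae scored by eye at 144 hpf for death, hatching and malformations after a day in clean Hanks'. Before that, daily-renewed exposure at 80 uM (0.4% DMSO, 26C) from roughly 6-8 hpf through 5 dpf, 4 embryos per chemical.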

Read-out in experiment [6]: Cytochrome P450 3A4 (Homo sapiens) (UniProt P08684)
The experiment can be described thus: CLD_CYP3A4_6hr: CellzDirect (CLD) Gene Expression Assay for xenobiotic metabolism (CYP3A4) at 6 hours (AID 2283680). The method, boiled down: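 CYP3A4 mRNA induction, 6 h after dosing of cultured primary human hepatocytes from two donors, read by quantitative nuclease protection (qNPA, chemiluminescence). Vehicle 0.2% DMSO as baseline; morphology-based cytotoxicity annotated yes/no.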

Read-out in experiment [7]: xenobiotic metabolism (CYP1A2), CYP1A2 (gene 1544)
Put plainly: CLD_CYP1A2_24hr: CellzDirect (CLD) Gene Expression Assay for xenobiotic metabolism (CYP1A2) at 24 hours (AID 2283683). The method, boiled down: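 CYP1A2 mRNA induction measured by quantitative nuclease protection (chemiluminescent) in human primary hepatocytes 24 h after multi-concentration chemical dosing with daily fresh solutions. DMSO (0.2%) baseline; positive-direction fitting; morphology-based cytotoxicity noted.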

Read-out in experiment [8]: ABC Transporter (ABCB1), ABCB1 (gene 5243)
Put plainly: CLD_ABCB1_24hr: CellzDirect (CLD) Gene Expression Assay for ABC Transporter (ABCB1) at 24 hours (AID 2283684).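 For AC50: potency for increase in ABCB1 mRNA relative to DMSO vehicle.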 The method, boiled down:
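ABCB1 mRNA induction versus 0.2% DMSO vehicle was read by qNPA chemiluminescence at 24 h. Cultured human hepatocytes from two donor preparations received daily fresh dosing, and phase-contrast cytotoxicity calls were annotated alongside the data.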

Read-out in experiment [9]: Cytochrome P450 2B6 (Homo sapiens) (UniProt P20813)
Put plainly: CLD_CYP2B6_24hr: CellzDirect (CLD) Gene Expression Assay for xenobiotic metabolism (CYP2B6) at 24 hours (AID 2283686). The method, boiled down: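 qNPA chemiluminescent measurement of mRNA at 24 hours in human primary hepatocyte cultures from two donor preparations, with daily fresh dosing and 0.2% DMSO vehicle as baseline. Morphology-based cytotoxicity flagged yes/no.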

Read-out in experiment [10]: sulfotransferase (SULT2A), SULT2A1 (gene 6822)
The experiment can be described thus: CLD_SULT2A_24hr: CellzDirect (CLD) Gene Expression Assay for sulfotransferase (SULT2A) at 24 hours (AID 2283694). The method, boiled down:
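mRNA is measured by qNPA: probe hybridisation, S1 nuclease digestion, chemiluminescence, in lysates from human primary hepatocytes harvested 24 h after daily dosing. Vehicle was 0.2% DMSO. Phase-contrast microscopy flagged cytotoxicity (yes/no).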

Read-out in experiment [11]: ABC Transporter (ABCB1), ABCB1 (gene 5243)
The experiment can be described thus: CLD_ABCB1_48hr: CellzDirect (CLD) Gene Expression Assay for ABC Transporter (ABCB1) at 48 hours (AID 2283695).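 For AC50: potency for induction meaning increase of mRNA over DMSO vehicle.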 The method, boiled down:
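ABCB1 mRNA was measured by quantitative nuclease protection assay (chemiluminescence) 48 h after dosing. Human hepatocyte cultures from two separate donors received fresh dosing solutions daily for two days, with 0.2% DMSO as vehicle. Positive-direction fit against DMSO.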

Read-out in experiment [12]: organic anion transporter (SLCO1B1), SLCO1B1 (gene 10599)
Put plainly: CLD_SLCO1B1_6hr: CellzDirect (CLD) Gene Expression Assay for organic anion transporter (SLCO1B1) at 6 hours (AID 2283668).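 Note: active means mRNA induction above DMSO baseline.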 The procedure, abridged:
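SLCO1B1 mRNA induction measured 6 h after dosing by quantitative nuclease protection with chemiluminescent read-out, in human primary hepatocyte cultures given chemicals at several concentrations (vehicle 0.2% DMSO). Increase over DMSO baseline fitted; morphology-based cytotoxicity annotated yes/no.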

Read-out in experiment [13]: ABC Transporter (ABCB11), ABCB11 (gene 8647)
The experiment can be described thus: CLD_ABCB11_6hr: CellzDirect (CLD) Gene Expression Assay for ABC Transporter (ABCB11) at 6 hours (AID 2283675).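 Note: hits raise ABCB11 mRNA level so AC50 marks induction.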 The method, boiled down: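 Read-out was ABCB11 mRNA gain of signal by quantitative nuclease protection assay, relative to 0.2% DMSO vehicle, 6 h post-dose. Cells were primary human hepatocytes from two donors, treated across multiple concentrations; phase-contrast cytotoxicity noted yes/no.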

Read-out in experiment [14]: Cytochrome P450 2C19 (Homo sapiens) (UniProt P33261)
Put plainly: CLD_CYP2C19_6hr: CellzDirect (CLD) Gene Expression Assay for xenobiotic metabolism (CYP2C19) at 6 hours (AID 2283678). The method, boiled down:
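CYP2C19 transcript induction was quantified by quantitative nuclease protection assay with chemiluminescent read-out, 6 h after dosing. Cells were primary human hepatocytes from two donor preparations, given fresh dosing solutions daily in 0.2% DMSO vehicle. Activity was relative to DMSO.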

Read-out in experiment [15]: organic anion transporter (SLCO1B1), SLCO1B1 (gene 10599)
The experiment can be described thus: CLD_SLCO1B1_24hr: CellzDirect (CLD) Gene Expression Assay for organic anion transporter (SLCO1B1) at 24 hours (AID 2283690). The method, boiled down:
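SLCO1B1 mRNA induction read at 24 h by quantitative nuclease protection assay (chemiluminescence), analyzed against DMSO baseline. Human hepatocyte cultures from separate donors received fresh dosing solutions daily; vehicle 0.2% DMSO; cytotoxicity flagged by phase-contrast morphology.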

Read-out in experiment [16]: ABC Transporter (ABCB11), ABCB11 (gene 8647)
Put plainly: CLD_ABCB11_24hr: CellzDirect (CLD) Gene Expression Assay for ABC Transporter (ABCB11) at 24 hours (AID 2283674; active = hit-call score of the fitted dose curve at least 0.9, where 1 is the maximum; inactive = score below 0.9). The method, boiled down: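 ABCB11 transcript was quantified by qNPA chemiluminescence in cultured human liver hepatocytes 24 hours after dosing. Fresh dosing solutions were applied on consecutive days, against a 0.2% DMSO vehicle. Cytotoxicity was noted by phase-contrast morphology.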

Read-out in experiment [17]: Broad substrate specificity ATP-binding cassette transporter ABCG2 (Homo sapiens) (UniProt Q9UNQ0)
The experiment can be described thus: CLD_ABCG2_24hr: CellzDirect (CLD) Gene Expression Assay for ABC Transporter (ABCG2) at 24 hours (AID 2283685). The procedure, abridged: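 ABCG2 mRNA induction, read as gain of chemiluminescent signal over 0.2% DMSO, was measured by quantitative nuclease protection at 24 h. Cultured human liver hepatocytes were given fresh dosing solutions of test chemicals at several concentrations each day.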

A short description of experiment [18]: Tanguay_ZF_120hpf_TR_legacy: (Legacy) Oregon State University Tanguay Lab 120 Hour Post-fertilization zebrafish Assay for Touch Response (AID 2283667). The procedure, abridged: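 Readout is presence or absence of touch response in 120 hpf zebrafish larvae, assessed by brightfield observation after continuous static exposure at 28C. Final vehicle was 0.64% (vol/vol) DMSO.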

Read-out in experiment [19]: Cytochrome P450 2C19 (Homo sapiens) (UniProt P33261)
Put plainly: CLD_CYP2C19_24hr: CellzDirect (CLD) Gene Expression Assay for xenobiotic metabolism (CYP2C19) at 24 hours (AID 2283687).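 Note: activity means mRNA induction above DMSO vehicle baseline.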 The method, boiled down: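 CYP2C19 mRNA was quantified by qNPA chemiluminescence after 24 h of daily dosing of cultured human primary hepatocytes from two donors; vehicle was 0.2% DMSO, and increases over DMSO baseline were fitted.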

Read-out in experiment [20]: Cytochrome P450 (CYP24A1_1), CYP24A1 (gene 1591)
Put plainly: LTEA_HepaRG_CYP24A1_1: Life Technologies and Expression Analysis (LTEA) Assay for Cytochrome P450 (CYP24A1_1) using HepaRG (AID 2283671; active = hit-call score of the fitted dose curve at least 0.9, where 1 is the maximum; inactive = score below 0.9). The note with it: mRNA level, 48 h; actives raise or lower the signal. The procedure, abridged: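 Cultures of human HepaRG were treated in duplicate for 48 h (0.5% DMSO vehicle, highest dose 100 uM). CYP24A1 mRNA by qRT-PCR, normalized to ACTB, GAPDH, POLR2A.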

Records with an inconclusive call do not appear. Calls of active or inactive are those of the source. Rule for the calls, unless noted: active = hit-call score of the fitted dose curve at least 0.9, where 1 is the maximum; inconclusive = response in the unintended direction; inactive = score below 0.9.

Sequence of Cytochrome P450 3A4 (Homo sapiens) (P08684 whole entry, looked up): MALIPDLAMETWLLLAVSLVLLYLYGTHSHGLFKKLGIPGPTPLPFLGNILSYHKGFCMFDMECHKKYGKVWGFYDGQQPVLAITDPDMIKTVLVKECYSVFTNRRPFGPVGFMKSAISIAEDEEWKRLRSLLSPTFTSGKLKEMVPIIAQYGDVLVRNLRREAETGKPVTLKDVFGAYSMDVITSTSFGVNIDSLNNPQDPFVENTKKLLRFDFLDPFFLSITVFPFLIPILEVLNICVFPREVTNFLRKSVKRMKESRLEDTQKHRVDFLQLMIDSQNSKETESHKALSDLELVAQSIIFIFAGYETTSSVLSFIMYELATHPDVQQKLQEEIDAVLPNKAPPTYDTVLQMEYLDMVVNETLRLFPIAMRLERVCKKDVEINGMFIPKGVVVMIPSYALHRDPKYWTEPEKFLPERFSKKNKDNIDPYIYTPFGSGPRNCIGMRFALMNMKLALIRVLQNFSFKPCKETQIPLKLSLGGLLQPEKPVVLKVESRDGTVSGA
Sequence of Broad substrate specificity ATP-binding cassette transporter ABCG2 (Homo sapiens) (Q9UNQ0 whole entry, looked up): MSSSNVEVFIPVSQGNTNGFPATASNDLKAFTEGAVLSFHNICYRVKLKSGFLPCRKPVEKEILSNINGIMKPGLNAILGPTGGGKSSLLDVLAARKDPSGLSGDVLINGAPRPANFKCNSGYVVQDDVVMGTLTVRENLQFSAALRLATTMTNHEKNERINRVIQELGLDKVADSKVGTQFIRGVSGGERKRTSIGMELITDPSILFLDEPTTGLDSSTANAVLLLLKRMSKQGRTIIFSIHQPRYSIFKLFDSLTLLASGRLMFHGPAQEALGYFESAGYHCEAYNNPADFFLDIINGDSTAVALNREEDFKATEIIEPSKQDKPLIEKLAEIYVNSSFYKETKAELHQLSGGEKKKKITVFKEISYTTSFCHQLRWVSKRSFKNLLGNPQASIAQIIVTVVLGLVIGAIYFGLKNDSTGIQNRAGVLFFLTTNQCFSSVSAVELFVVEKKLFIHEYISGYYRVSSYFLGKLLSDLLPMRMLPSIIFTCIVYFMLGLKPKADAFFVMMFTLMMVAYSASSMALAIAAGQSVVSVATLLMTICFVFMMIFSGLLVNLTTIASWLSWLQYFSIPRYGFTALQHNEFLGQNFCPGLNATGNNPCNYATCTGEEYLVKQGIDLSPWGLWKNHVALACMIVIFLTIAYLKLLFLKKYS
Sequence of Cytochrome P450 2C19 (Homo sapiens) (P33261 whole entry, looked up): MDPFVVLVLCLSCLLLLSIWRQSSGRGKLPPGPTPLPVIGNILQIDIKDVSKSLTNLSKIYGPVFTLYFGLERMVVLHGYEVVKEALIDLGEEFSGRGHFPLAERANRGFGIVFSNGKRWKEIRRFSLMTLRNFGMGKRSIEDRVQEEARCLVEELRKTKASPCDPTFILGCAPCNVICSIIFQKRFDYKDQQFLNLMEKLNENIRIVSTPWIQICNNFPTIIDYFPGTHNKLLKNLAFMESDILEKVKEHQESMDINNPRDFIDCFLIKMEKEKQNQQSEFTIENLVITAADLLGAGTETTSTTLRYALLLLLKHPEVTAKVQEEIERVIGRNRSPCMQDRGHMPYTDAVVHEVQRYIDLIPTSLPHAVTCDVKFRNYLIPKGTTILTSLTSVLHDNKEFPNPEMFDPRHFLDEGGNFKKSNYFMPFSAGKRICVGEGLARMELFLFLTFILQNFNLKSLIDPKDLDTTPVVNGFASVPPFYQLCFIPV

For the molecule `COC(=O)c1c(Cl)nn(C)c1S(=O)(=O)NC(=O)Nc1nc(OC)cc(OC)n1`, the molecule was classed as inactive in experiment [1], in experiment [2], in [3], in experiment [4], in [6] and in experiment [8]. Also, the molecule was called inactive in experiment [9], in [10] and in experiment [11]. The concentration at half-maximal activity (AC50) is 58.9 µM (active) in [5] and 0.797 µM (active) in [7].

In the case of `COC(=O)c1cccc(C)c1S(=O)(=O)NC(=O)Nc1nc(OCC(F)(F)F)nc(N(C)C)n1`, the call in [12], in experiment [2], in experiment [13], in [4], in [14] and in [5] was inactive. Moreover, the molecule was called inactive in experiment [6], in experiment [8], in experiment [15] and in [10]. The half-maximal activity concentration (AC50) is 5.36 µM (active) in experiment [3], 6.03 µM (active) in experiment [7] and 4.98 µM (active) in [9].

Turning to `CCC(O)=C1C(=O)CC(C(=O)O)CC1=O` (centres undefined), the molecule was classed as inactive in [1], in experiment [12], in experiment [2], in [16], in experiment [13] and in experiment [5]. For the same molecule, the outcome in experiment [8], in [17], in experiment [15] and in [11] was inactive.

As to `COC(=O)CSc1cc(N=c2sc(=O)n3n2CCCC3)c(F)cc1Cl`, the molecule was called inactive in [18], in experiment [2], in experiment [3], in experiment [14], in [8] and in [17]. For the same molecule, the result in experiment [19], in experiment [10] and in experiment [11] was inactive. The figures for the half-maximal activity concentration (AC50) in experiment [5], in experiment [6] and in [9] were 0.0125 µM (active), 1.3 µM (active) and 2.48 µM (active), respectively.

Turning to `S=C(S)NCCNC(=S)S.[Mn+2].[S-]C([S-])=NCCN=C([S-])[S-].[Zn+2]`, the call in experiment [18], in experiment [12], in experiment [20], in experiment [2], in experiment [13] and in experiment [7] was inactive. Besides, the outcome in experiment [17] and in [19] was inactive. Further, the values for the AC50 in experiment [6], in experiment [8] and in [11] were 3.97 µM (active), 1.5 µM (active) and 1.06 µM (active), respectively.

As to `Oc1ccc(C(c2ccc(O)cc2)C(Cl)(Cl)Cl)cc1`, the molecule was classed as inactive in experiment [1], in experiment [2], in experiment [3], in [16], in [13] and in [4]. Further, the molecule was called inactive in [6], in experiment [7], in experiment [8], in experiment [9], in [19] and in experiment [10].

For the molecule `CCOC(=O)[C@H](C)Oc1ccc(Oc2nc3ccc(Cl)cc3o2)cc1`, the outcome in experiment [12], in [2], in experiment [3], in experiment [16], in experiment [13] and in [4] was inactive. In addition, the molecule was classed as inactive in [7], in [17], in experiment [15] and in [10].
